In the library only some 3.8% were active in any assay of this set; here they are far more common.
HepG2 tox-1: kills HepG2 cells in TGF-b inhibitor counter-screen | HepG2 CAGA-GFP viability, ATP luminescence, 18 h | Potency, µM (titrated, usually from 46.1 µM), most hits filed as cytotoxic | actives 0.76% (n = 410,000) | AID 588856
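HepG2 CAGA-GFP cells (1000/well, DMEM with 1% FBS) received compound, then TGF-beta at 500 pg/mL final, and were incubated 18 hours at 37 degrees C. Viability was read by CellTiter-Glo luminescence. Media-only wells were set as complete cell-killing and DMSO as no toxicity.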
Nrf2 inh: Nrf2 pathway inhibition; A549 ARE-Fluc reporter, luciferase luminescence, 18-24 h; Potency, µM (doses to about 46 µM), most hits filed as inhibitors; actives 2.1% (n = 360,000); AID 504444; further: nearly all actives have a fitted effect of over 60% in size
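Nrf2 activity is the BugLite luminescence, read 15 min after reagent at room temperature, following CellTiter-Fluor cytotoxicity readout (30 min, 37C). Compound titrations were applied for 18-24 h to 5000 A549 ARE_Fluc cells/well in 5% FBS OPTI-MEM.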
S2 tox: reduces viability in counter-screen for ATXN expression inhibitors | S2 cells (HEK-293 line with an ATXN2-luciferase reporter) viability, CellTiter-Fluor protease fluorescence, 24 h | Potency, µM (highest dose often 56.7 µM), most hits filed as cytotoxic | AID 651635 | actives 0.49% (n = 400,000); further: nearly all actives have a fitted effect of over 40% in size
ATXN2 expr inh: reduces ATXN2 reporter expression in HEK-293 cells | HEK-293 ATXN2-luciferase reporter, luminescence, 24 h | Potency, µM (top dose mostly 57 µM), usual class: inhibitors | actives 0.72% (n = 360,000); further: nearly all actives have a fitted effect of over 55% in size
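qHTS (up to 57 uM final) was run with 24 h compound exposure of reporter cells at 37 °C. Each well was multiplexed: SteadyGlo luminescence measured ATXN2-luciferase expression after a fluorogenic Gly-Phe-AFC viability readout (25 uM final).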
TGFb SMAD3 inh: inhibitors of TGF-b signaling | Potency, µM (series often up to 46.1 µM), actives largely listed as inhibitors | actives 1.2% (n = 410,000) | HepG2 CAGA-GFP TGF-b/SMAD3 reporter, GFP fluorescence, 18 h; TGF-beta stimulated, 500 pg/mL final; further: nearly all actives have a fitted effect of over 65% in size
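HEPG2 CAGA-GFP cells (1000/well, DMEM with 1% FBS) were pre-incubated 2 h at 37 degrees C, given compound by pin tool, then stimulated with TGF-beta at 500 pg/mL final for 18 h before per-cell GFP fluorescence imaging.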
A549 tox: kills or reduces viability of A549 cells in Nrf2 counter-screen | AID 504648 | Potency, µM (series often up to 46 µM), most hits filed as inhibitors | A549 ARE-Fluc cells, CellTiter-Fluor viability, 18-24 h | actives 0.16% (n = 390,000)
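A549 ARE_Fluc cells in 5% FBS OPTI-MEM were exposed to compounds in concentration-response for 18-24 h at 37 deg C. Viability was read by CellTiter-Fluor fluorescence (Ex 405/Em 525) after 30 min, before the luciferase read.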
TGFb CAGA inh: confirmation of TGF-b signaling inhibitors in HepG2 reporter cells. shares compounds with TGFb SMAD3 inh. HepG2 CAGA-GFP TGF-b reporter, GFP fluorescence, 18 h; cells stimulated with TGF-beta, 500 pg/mL. Potency, µM (doses to about 46.1 µM), actives largely listed as inhibitors. actives 63% (n = 1,600); further: nearly all actives have a fitted effect of over 65% in size
HepG2 tox-2: HepG2 cytotoxicity, TGF-b inhibitor counterscreen | actives 27% (n = 1,600) | shares compounds with TGFb SMAD3 inh | HepG2 CAGA-GFP viability, ATP luminescence, 18 h; cells stimulated with TGF-beta, 500 pg/mL | Potency, µM (series often up to 46.1 µM), most hits filed as inhibitors; further: nearly all actives have a fitted effect of over 70% in size
TGFb CCL64 inh: orthogonal confirmation of TGF-b inhibitors in CCL64 cells. AID 720536. CCL64 CAGA-GFP reporter, TGF-b stimulated, GFP fluorescence, 18 h. Potency, µM (doses to about 46.1 µM), hits mostly inhibitors. shares compounds with TGFb SMAD3 inh. actives 41% (n = 1,600); further: nearly all actives have a fitted effect of over 65% in size
TGFb COP inh: TGF-b inhibition validated with COP promoter | shares compounds with TGFb SMAD3 inh | HepG2 COP-GFP TGF-b reporter, GFP fluorescence, 18 h; cells stimulated by added recombinant TGF-beta | Potency, µM (doses to about 46.1 µM), most hits filed as inhibitors | actives 3% (n = 1,600) | AID 720537; further: nearly all actives have a fitted effect of over 70% in size
Each line names hits and unclear results; the compound was inactive in the other large screens (follow-up assays come after a bar, where shown); ! = not active in a repeat. The call rests on the fitted dose curve; in most records, active means well fitted curve in the direction sought with a large enough effect; inconclusive means small, poorly fitted or top-dose-only effect, or another doubt; inactive means no such curve, though single readings can be large; an effect the other way counts as inactive or inconclusive.

CN(C)C(=O)c1ccc(-c2cc3onc(-c4ccccc4)c3c(=O)n2C)cc1	Nrf2 inh inconclusive, TGFb SMAD3 inh inconclusive | TGFb CAGA inh inactive | HepG2 tox-2 inactive | TGFb CCL64 inh inactive | TGFb COP inh inactive
O=C(Nc1ccc(F)cc1F)Nc1sccc1-c1nc2ccccc2s1	TGFb SMAD3 inh 11.2µM, A549 tox inconclusive (no result: ATXN2 expr inh) | TGFb CAGA inh inconclusive | HepG2 tox-2 inactive | TGFb CCL64 inh inconclusive | TGFb COP inh inactive
CC(C)NC(=O)N(C)C[C@H]1Oc2ccc(NS(=O)(=O)c3ccc(Cl)cc3)cc2CC(=O)N([C@@H](C)CO)C[C@@H]1C	TGFb SMAD3 inh inconclusive | TGFb CAGA inh inactive | HepG2 tox-2 inactive | TGFb CCL64 inh inactive | TGFb COP inh inactive
O=C(O)c1cn[nH]c1-c1cccc([N+](=O)[O-])c1	none
COc1ccc(-c2n[nH]c3c2C(c2ccc(O)cc2)N(c2ccc(Br)cc2)C3=O)cc1 (centres undefined)	Nrf2 inh inconclusive, TGFb SMAD3 inh inconclusive (no result: S2 tox, ATXN2 expr inh)
Cc1nnc(SC(=O)N2c3ccccc3Sc3ccccc32)s1	Nrf2 inh 13µM, ATXN2 expr inh 25.1µM, TGFb SMAD3 inh 7.08µM (no result: S2 tox) | TGFb CAGA inh 11.6µM | HepG2 tox-2 14.6µM | TGFb CCL64 inh 3.26µM | TGFb COP inh inconclusive
CC(C)(C)C(=O)N1CCN(c2ccc(NC(=O)c3ccc([N+](=O)[O-])o3)cc2)CC1	Nrf2 inh inconclusive, S2 tox inconclusive, TGFb SMAD3 inh 7.1µM | TGFb CAGA inh 7.3µM | HepG2 tox-2 10µM | TGFb CCL64 inh inconclusive | TGFb COP inh inactive
O=C(NCc1cccs1)C1Cc2c(-c3ccccc3Oc3ccccc3)ccnc2O1 (centres undefined)	S2 tox inconclusive (no result: Nrf2 inh, A549 tox)
COc1ccc(S(=O)(=O)NC2CC(=O)N(c3cccc(F)c3)C2)cc1OC (centres undefined)	TGFb SMAD3 inh inconclusive
O=[N+]([O-])c1cc2c(c3cccnc13)COCO2	TGFb SMAD3 inh inconclusive | TGFb CAGA inh 18.4µM | HepG2 tox-2 inactive | TGFb CCL64 inh inactive | TGFb COP inh inactive
O=C(C[C@@H]1C/C=C\C[C@@H](Cc2ccc(F)cc2)C(=O)OC[C@@H](Cc2ccccc2)NC1=O)N[C@H](CO)Cc1ccccc1	TGFb SMAD3 inh inconclusive | TGFb CAGA inh inactive | HepG2 tox-2 inactive | TGFb CCL64 inh inactive | TGFb COP inh inactive
CC1=CC(O)=NS(=O)(=O)O1	none (no result: Nrf2 inh, S2 tox, ATXN2 expr inh, A549 tox)
CCN1CCN(Cc2ccc(NC(=O)c3ccc(C)c(NC(=O)N4CCNC4=O)c3)cc2C(F)(F)F)CC1	S2 tox inconclusive, ATXN2 expr inh inconclusive, TGFb SMAD3 inh inconclusive
Cc1ccc2nc(-c3ccccn3)c(Nc3ccccc3C)n2c1	Nrf2 inh inconclusive, S2 tox inconclusive, ATXN2 expr inh 4.5µM!, TGFb SMAD3 inh 3.2µM, A549 tox inconclusive | TGFb CAGA inh 8.2µM | HepG2 tox-2 inconclusive | TGFb CCL64 inh inconclusive | TGFb COP inh inactive
CCCc1nnc(NC(=O)c2nc(S(=O)(=O)Cc3ccc(C)cc3)ncc2Cl)s1	ATXN2 expr inh inconclusive, TGFb SMAD3 inh inconclusive, A549 tox inconclusive (no result: S2 tox)
N#Cc1cc([N+](=O)[O-])cnc1N(CCO)CCO	TGFb SMAD3 inh inconclusive
Cc1ccc(NC(=O)CNc2ccc(Cl)c(Cl)c2)cc1S(=O)(=O)N(C)C	Nrf2 inh 11.6µM, S2 tox inconclusive, ATXN2 expr inh inconclusive, TGFb SMAD3 inh 10µM, A549 tox inconclusive | TGFb CAGA inh 11.6µM | HepG2 tox-2 inconclusive | TGFb CCL64 inh inconclusive | TGFb COP inh inactive
O=[N+]([O-])c1cc(S(=O)(=O)Nc2ccccc2)ccc1NCc1ccccc1	TGFb SMAD3 inh inconclusive
CCN(CC)C(=O)[C@H]1CC(CC(=O)NCc2cccc(C(F)(F)F)c2)C(=O)N2CCc3c([nH]c4ccc(OC)cc34)[C@]12C (some centres undefined)	Nrf2 inh inconclusive, S2 tox inconclusive, ATXN2 expr inh inconclusive, TGFb SMAD3 inh 8.9µM | TGFb CAGA inh 33µM | HepG2 tox-2 inactive | TGFb CCL64 inh inconclusive | TGFb COP inh inactive
O=C(NCCCn1ccnc1)c1cc(-c2ccc3c(c2)OCO3)on1	S2 tox inconclusive, TGFb SMAD3 inh inconclusive
S=C(NCc1ccco1)Nc1ccc(Oc2ccc(Cl)cc2)cc1	TGFb SMAD3 inh 15.8µM | TGFb CAGA inh inconclusive | HepG2 tox-2 inconclusive | TGFb CCL64 inh inconclusive | TGFb COP inh inactive
C[C@]12c3[nH]c4cc(-c5ccco5)ccc4c3CCN1C(=O)[C@@H](CC(=O)NCCc1ccccn1)C[C@@H]2C(=O)N1CCCCC1	TGFb SMAD3 inh inconclusive | TGFb CAGA inh inconclusive | HepG2 tox-2 inactive | TGFb CCL64 inh inactive | TGFb COP inh inactive
Cc1ccccc1CS(=O)(=O)c1snnc1C	Nrf2 inh inconclusive (no result: A549 tox)

Bioassay records (PubChem)
